# In PubChem BioAssay AID1851 (National Center for Advancing Translational Sciences (NCATS), 2009):
# Where “and” joins values, the source holds several entries; their conditions need not be identical. Equal values may be shown once. About 2,600 (16%) of roughly 16,000 compounds were called active. Roughly 20% stayed inconclusive and do not appear here. Not all results are given here. A number with no mark means an inactive call. The call rests on the fitted dose curve; in most records, active means well fitted curve in the direction sought with a large enough effect; inconclusive means small, poorly fitted or top-dose-only effect, or effect the other way; inactive means no such curve, though single readings can be large or run the other way.
# Target: Cytochrome P450 2D6 (Homo sapiens) (UniProt P10635)
# Sequence (P10635 whole entry, looked up): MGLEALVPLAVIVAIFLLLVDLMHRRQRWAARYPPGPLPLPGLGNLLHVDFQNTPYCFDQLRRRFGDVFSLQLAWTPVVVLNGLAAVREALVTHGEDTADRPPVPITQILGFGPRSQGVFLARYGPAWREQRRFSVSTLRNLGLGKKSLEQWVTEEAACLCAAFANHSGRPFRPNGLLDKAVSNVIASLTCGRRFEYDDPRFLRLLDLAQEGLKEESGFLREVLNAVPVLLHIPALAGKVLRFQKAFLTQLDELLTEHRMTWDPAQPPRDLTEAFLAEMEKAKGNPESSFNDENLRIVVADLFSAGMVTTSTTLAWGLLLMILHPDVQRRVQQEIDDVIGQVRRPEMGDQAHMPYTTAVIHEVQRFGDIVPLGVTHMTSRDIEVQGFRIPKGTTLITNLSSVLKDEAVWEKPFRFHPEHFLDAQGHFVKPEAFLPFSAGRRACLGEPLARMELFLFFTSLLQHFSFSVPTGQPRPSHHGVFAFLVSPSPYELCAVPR
# Assay: Cytochrome panel assay with activity outcomes
# Details: recombinant CYP, pro-luciferin dealkylation, luminescence, p450-cyp2d6; series mostly up to 57.1 µM; activity, negative = inhibition: at the top concentration
# On the % scale 0 is the no-effect control and ±100 the full control effect.
SMILES,"activity, negative = inhibition",AC50
Cc1ccccc1NC(=O)c1cnc(Nc2nc3ccccc3s2)nc1C,4.51%,–
CCCC(=O)NC(Nc1ccccc1F)C(Cl)(Cl)Cl (centres undefined),-14.8%,–
C[C@]1(C2CCCC2)Cc2cc(OCC(=O)O)c(Cl)c(Cl)c2C1=O,6.24%,–
CC(C)=NO[C@@H](C)c1cn([C@H](CO)Cc2ccccc2)nn1,6.42% [at 11.4 µM] and -9.14% [at 11.4 µM],–
S=C1NC2=C(C(c3ccc(Br)cc3)N1)N1CCC2CC1 (centres undefined),-19.4%,–
CSc1nnc(-c2sc(-c3ccccc3)nc2C)n1C,-9.68%,–
O=C(C1CCN(S(=O)(=O)N2CCOCC2)CC1)N1CCN(c2ccccc2)CC1,7.34%,–
O=C(N/N=C/c1ccc(Sc2nc3ccccc3s2)c([N+](=O)[O-])c1)c1ccccn1,4.06%,–
C=CCC(NCc1ccco1)c1ccc(OC)cc1 (centres undefined),–,5.01 µM (active)
C[C@H](C(=O)c1ccncc1)c1ccccn1,-3.93% [at 11.4 µM],–
Cc1ncsc1C(=O)N1N=C2/C(=C/c3ccccc3)CCCC2C1c1ccccc1 (centres undefined),3.61%,–
CCN(CC)CCN1C(=O)c2cccc3cc(N)cc(c23)C1=O,-3.81% [at 11.4 µM],–
CCC(=O)NC(=S)Nc1ccc(NC(=O)COc2ccc(Cl)cc2Cl)cc1,-6.84%,–
Oc1cc(O)c2c(c1)O[C@@H](c1ccc(O)c(O)c1)[C@H](O[C@@]1(c3cc(O)c(O)c(O)c3)Oc3cc(O)cc(O)c3[C@H](O)[C@@H]1O)C2,-0.664% [at 11.4 µM],–
Cc1ccccc1OCC(=O)N/N=C1\CCOc2c(C)cccc21,9.01%,–
CN1CCN(c2ncc3nc(-c4cccc(C#N)c4)c(=O)n(C)c3n2)CC1,-2%,–
O=S(=O)(O)CCCc1cccc2ccccc12,7.84% [at 11.4 µM],–
Cc1ccc(C)c(/C(O)=C2/C(=O)C(=O)N(CCN3CCOCC3)C2c2ccco2)c1 (centres undefined),19.6%,–
NCCSC[C@H](N)C(=O)O,-2.62% [at 11.4 µM],–
CCn1c2ccc(Cl)cc2c2nc3ccccc3nc21,-11.3%,–
COCCn1c(=O)c(-c2ccc(Cl)cc2)nc2cnc(Nc3ccccc3)nc21,-2.28%,–
CN(C)CCCN1c2ccccc2Sc2ccc(C(F)(F)F)cc21,–,794 nM (active) and 398 nM (active)
CCCS(=O)(=O)N1CCCC(C(=O)NCCCOC(C)C)C1 (centres undefined),32.2%,–
O=C(O)CCC(=O)N1CCN(c2ccccn2)CC1,-14.8%,–
CC(=O)NN1C(=O)c2ccc(Oc3cccc([N+](=O)[O-])c3)cc2C1=O,-9.46%,–

SMILES,"activity, negative = inhibition",AC50
CCOC(=O)c1cc(C#N)c(Oc2ccccc2OC)nc1-c1ccccc1,0.22%,–
CN1CCN(c2ccncc2S(=O)(=O)N2CCN(C)CC2)CC1,0.642% [at 11.4 µM],–
CCNc1ncc2nc(-c3ccc(Cl)cc3)c(=O)n(C[C@H]3CCCO3)c2n1,5.84%,–
O=C(/C=C/c1ccc2ccccc2c1)c1ccoc1,-5.53%,–
O=C(O)CSc1ncnc2sc3c(c12)CCC3,-4.52%,–
Clc1ccc2c(N3CCC(CCC4CCN(c5ncnc6cc(Cl)ccc56)CC4)CC3)ncnc2c1,–,0.794 µM (active)
O=C(NCCNc1ccc([N+](=O)[O-])cc1)c1ccccc1Br,–,11.2 µM (active)
CO[C@H]1COC(=O)C/C=C\[C@H](C)COC(=O)[C@@H](OCc2ccccc2)/C=C\[C@@H]1C,-13.9% [at 11.4 µM],–
Cc1cc(Oc2ccccc2)nc(NCc2ccccc2)n1,-4.44%,–
O=C(O)[C@@H]1CS[C@@]2(CCCN(Cc3ccccc3)C2)N1,-2.15% [at 11.4 µM],–
O=C(Nc1cccn2ncnc12)c1ccc(Cl)cc1Cl,2.48%,–
C=CCNc1sc(C(=O)c2ccc(C)cc2)c(N)c1C#N,6.69%,–
C[C@@H](N)C(=O)O,11.9%,–
CC(C)(C)S(=O)(=O)c1cnc2c(-c3ccc(F)cc3)cnn2c1N,-6.59%,–
CCNc1nc(Oc2c(Cl)cccc2Cl)cc(C(F)(F)F)n1,-16.5%,–
CCC(=O)Nc1nonc1-c1nc2ccccc2n1N(C(=O)CC)C(=O)CC,2.61%,–
COc1ccc(-n2ccnc2SCC(=O)Nc2ccc(OC)cc2OC)cc1,-14.2%,–
CC(=O)Nc1ccc(C(=O)NNC(=O)CCc2ccccc2)cc1,0.797%,–
COc1cccc(-c2nc(NC3CC3)c3ccccc3n2)c1,–,7.94 µM (active)
CCn1c(SCc2ccc(C)cc2)nnc1-c1nn(-c2ccccc2)ccc1=O,-12.7%,–
CC(=O)OCc1c(C(F)(F)F)nn(C)c1Sc1ccccc1,-12.7%,–
CCn1cc(C(=O)N/N=C(/C)c2ccc(F)cc2)c(=O)c2cc(F)c(N3CCCC3)cc21,-16.1%,–
NC(N)=[N+]1CCc2ccccc2C1,-16.2%,–
OC[C@@H](O)CNc1ncnc2ccccc12,3.48% [at 11.4 µM],–
NS(=O)(=O)c1nc(S(=O)(=O)O)c2[nH]cnc2n1,10.8% [at 11.4 µM],–

SMILES,"activity, negative = inhibition",AC50
Cc1cc2nnc(SCC(=O)N3CCN(c4ccccc4)CC3)n2c(N)n1,3.62%,–
NC1=N[C@H](c2ccc(Cl)cc2)N(c2ccc(S(=O)(=O)Nc3ncccn3)cc2)C(N)=N1,-2.11% [at 11.4 µM],–
COC(=O)[C@@]1(Cc2ccc(F)cc2)[C@H]2c3cc(C(=O)N4CCCC4)n(Cc4ccc(S(C)(=O)=O)cc4)c3C[C@H]2CN1C(=O)c1ccccc1,-15.9%,–
C#CCCCO/N=C1/C[C@@H](O)[C@@H](O)[C@@H]2[C@@H]3C(=O)N([C@@H](C)c4ccccc4)C(=O)[C@H]3CC[C@H]12,12% [at 11.4 µM],–
CN1C(=O)C(CC(=O)Nc2ccc(F)cc2)N(CCCc2ccccc2)C1=S (centres undefined),–,2 µM (active)
CCOc1cccc(CNCCNC(=O)c2nonc2N)c1,–,2.24 µM (active)
Cn1c(Cc2cccc3ccccc23)nnc1SCC(=O)N1CCN(c2ccccc2)CC1,-4.52%,–
Cc1nc2cnc(N3CCNCC3)nc2n(-c2ccccc2)c1=O,-1.85%,–
CN1CCCCC1=NCCCn1cnc2c1c(=O)n(C)c(=O)n2C,5.89%,–
Cc1ccccc1OCCNC(=S)Nc1ccccc1,-6.27%,–
CCOc1ccc(NC(=O)CN2CCN(S(=O)(=O)c3ccc(Cl)cc3)CC2)cc1,-13%,–
O=C(O)c1c(-c2c3ccc(=O)cc-3oc3cc(O)ccc23)cc2ccccc2c1-c1ccccc1,6.33% [at 11.4 µM],–
O=C(O)NCc1ccccc1 (tested in a mixture with another compound),–,3.98 µM (active)
CC1CN(C(=O)CN2C(=O)NC3(CCCCCC3)C2=O)CC(C)O1 (centres undefined),-5.42%,–
CCN1CCN(c2nc(C)c3c(n2)CCCC3=O)CC1,-16.4%,–
COc1ccc(-c2nc3ccccc3c(=O)n2N)cc1,-1.03%,–
CCCCC#Cc1nc(N)c2ncn([C@@H]3O[C@@H](C(=O)NCC)[C@H](O)[C@@H]3O)c2n1,11%,–
CC(C)(C)N(NC(=O)Nc1ccccc1)C(=O)c1ccccc1Cl,16.3%,–
CNc1nc(-c2ccccc2OC)nc2ccccc12,–,20 µM (active)
COc1ccc(OC)c(-c2cc(C(=O)O)c3cc4ccccc4cc3n2)c1,–,3.98 µM (active)
CCCc1nnc(NC(=O)C(CC)OC(=O)c2cc(C)nc3ccccc23)s1 (centres undefined),-10.4%,–
Cn1c(CNC(=O)Nc2ccccc2)nnc1SCc1ccccc1,-8.99%,–
COc1cccc(C(=O)N(C)c2nnc(-c3ccncc3)s2)c1,–,2 µM (active)
Cc1ccc(Nc2ccc(-n3ccnc3)nn2)cc1C,–,2.51 µM (active)
CN1CCN(c2ncc3nc(-c4cn(C)c5ccccc45)c(=O)n(-c4ccccc4)c3n2)CC1,-15.3%,–

SMILES,"activity, negative = inhibition",AC50
Cc1cccc(C)c1-n1c(SCC(=O)NCc2ccco2)nc2ccccc2c1=O,–,28.2 µM (active)
NC(=O)C[C@H](N)C(N)=O,-0.87% [at 11.4 µM],–
COc1ccccc1CC(=O)O/N=C(\N)Cc1cccc2ccccc12,-5.92%,–
COc1ccc(Nc2cc(=O)n(C3CCCCC3)c(=O)[nH]2)c(OC)c1,–,inactive
COC(=O)C(Cc1ccc(OC(=O)c2ccc(C(F)(F)F)cc2)cc1)N1Cc2ccccc2C1=O (centres undefined),-11.1%,–
Cc1cnn(-c2cc(N/N=C/c3ccccc3F)ncn2)c1,2.65%,–
Cc1cccc(NC(=O)CSc2nnc(-c3ccco3)c(-c3ccco3)n2)c1C,–,12.6 µM (active)
CCN(CC)CCOC(=O)[C@@H](c1ccccc1)C1CCCCC1,–,0.631 µM (active)
O=S(=O)(/N=C(\Sc1ccccc1)c1ccccc1)c1ccc(Cl)cc1,-7.46%,–
c1csc(CNc2nc(-c3ccoc3)nc3ccccc23)c1,–,3.98 µM (active)
O=C(COc1ccc(Cl)cc1)Nc1ccc(N2CCN(C(=O)c3ccco3)CC2)cc1,-1.91%,–
CCC[C@H](Sc1nc(N)nc2nc[nH]c12)C(=O)O,1.31% [at 11.4 µM],–
Cc1cccc(Sc2c([N+](=O)[O-])ncn2C)n1,28.4%,–
CSc1ccc2c(c1)[C@H](N1CCN(C)CC1)Cc1ccccc1S2,–,3.98 µM (active) and 1.58 µM (active) and 316 nM (active)
Cc1nn(C)c(Cl)c1NC(=O)OCc1ccc(F)cc1,1.19%,–
N#CCCn1c(=O)c(-c2ccccc2)nc2cnc(OCc3ccccc3)nc21,0.297%,–
Cc1cc(C)n(-c2ccc(F)cc2)c(=O)c1C(=O)O,5.5%,–
Cn1c(=O)c2cc(S(=O)(=O)NCCC(=O)Nc3ccc(Cl)cc3)ccc2n(C)c1=O,-13.9%,–
Clc1ccc(-c2nnc(-c3ccco3)o2)cc1,-8.43%,–
COc1ccc(Oc2ncc3nc(CCc4ccccc4)c(=O)n(CCC#N)c3n2)cc1,-6.14%,–
O=C(CNC1CCCCCC1)Nc1ccccc1N1CCCCC1,–,1.41 µM (active)
C#CCCCO/N=C1/C[C@@H](O)[C@@H](O)[C@@H]2[C@@H]3C(=O)N(C[C@@H]4CCCO4)C(=O)[C@H]3CC[C@@H]12,9.44% [at 11.4 µM],–
COCC(=O)N/N=C/c1ccc(Sc2nc3ccccc3s2)o1,-14.8%,–
O=C(Nc1cc2c(oc1=O)CCCC2=O)c1ccc(Cl)cc1,-15%,–
